# Source: PubChem BioAssay (EPA / NIEHS)
# “And” between values parts separate entries of the source, which are not always exact repeats. Identical values can stand only once. Some compounds were tested as several samples or in several runs, with calls that do not always agree. The source made the active and inactive calls. Rule for the calls: active = hit-call score of the fitted dose curve at least 0.9, where 1 is the maximum; inactive = score below 0.9.
# Experiment: ATG_BRE_CIS: Attagene CIS-FACTORIAL HepG2 Assay for human Bone Morphogenetic Protein (BMP) Response Element (BRE) (AID 2282933)
# Details: HepG2 BMP response element reporter, Attagene transcription factor profiling; actives raise or lower the signal
# Method in brief: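 Transient MRTU transfection of human HepG2 liver cells; 24 h compound treatment; total RNA isolated, reverse-transcribed, PCR-amplified, 6-FAM labelled, HpaI-cut, capillary electrophoresis. DMSO = negative control/baseline, bidirectional fit.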
SMILES,AC50,outcome
CCC(=O)O[C@H]1CC[C@H]2[C@@H]3CCC4=CC(=O)CC[C@]4(C)[C@H]3CC[C@]12C,149 µM (active) and 100 µM (active) and 160 µM (active),inactive
COc1ccc(O)c(C(C)(C)C)c1,–,inactive
CC1=C2C[C@H]3[C@@H](CC=C4C[C@@H](O)CC[C@@]43C)[C@@H]2CC[C@]12O[C@@H]1C[C@H](C)CN[C@H]1[C@H]2C,13.3 µM (active),–
O=C(N[C@H]1CN2CCC1CC2)c1cc2ccoc2cn1,–,inactive
NS(=O)(=O)C(F)(F)C(F)(F)C(F)(F)C(F)(F)C(F)(F)C(F)(F)C(F)(F)C(F)(F)F,45.4 µM (active) and 248 µM (active) and 15.5 µM (active),–
Oc1ccc(C(c2ccc(O)cc2)(C(F)(F)F)C(F)(F)F)cc1,16 µM (active),inactive
ClC(Cl)=C(c1ccc(Cl)cc1)c1ccc(Cl)cc1,–,inactive
C[C@]12CCC(=O)C=C1CC[C@@H]1[C@@H]2CC[C@@]2(C)[C@H]1CC[C@]2(C)O,91.5 µM (active) and 64 µM (active),inactive
CCCN(CCC)N=O,–,inactive
CC(C)(c1ccccc1)c1ccc(O)cc1,33.4 µM (active),inactive
Cc1cc2c3c(c1)C(c1ccccc1)=N[C@@H](NC(=O)c1ccncc1)C(=O)N3CC2,–,inactive
CC(C)(O)C(=O)Nc1ccc([N+](=O)[O-])c(C(F)(F)F)c1,77 µM (active) and 121 µM (active),inactive
CCCCCCOC(=O)c1ccccc1C(=O)OCCCCCC,–,inactive
